High-throughput results: PubChem BioAssay, National Center for Advancing Translational Sciences (NCATS)
Rows were chosen to be rich in hits. Some 19% of all compounds tested hit in one or more screens of this group.
Pf growth 48h – inhibits P. falciparum growth in the first generation, 48 h. Potency, µM (top dose mostly 28.7 µM), for the others: at the top dose activity change, negative = inhibition, most hits filed as inhibitors. AID 504832. 5.9% of 310,000 active. P. falciparum luciferase growth in erythrocytes, 48 h; note: potency is the fitted concentration of half-maximal effect; % is set by controls: 0 for no effect and ±100 for the full control effect
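Firefly luciferase activity from engineered P. falciparum reports growth; inhibitors lower the luminescent signal. Cultures contained 2% hematocrit erythrocytes at 0.1% final parasitemia.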
Shiga inhibitor – blocks Shiga toxin action in Vero cells. Vero cells, Shiga toxin protein synthesis inhibition reporter. inhibition, % at 38.7 µM. 9.2% of 290,000 active. AID 2315; in the data active = inhibition mostly above about 28%, no sharp cut-off; inactive = mostly below about 43%; note: 0% is about no effect
SARS PLpro yeast – SARS-CoV PLP inhibition in yeast | S. cerevisiae expressing SARS-CoV PLpro, growth rescue | Potency, µM (doses to about 32.9 µM), without a hit: at the top dose activity, positive = growth rescue, hits mostly activators | 0.19% of 330,000 active; calls by dose curve; note: potency is the fitted concentration of half-maximal effect; 0% is about no effect; nearly all actives have a fitted effect of over 55% in size
Cycloheximide cs – affects cycloheximide protein synthesis inhibition readout, counter-screen. max response, %. cell reporter, cycloheximide protein synthesis inhibition counterscreen. 12% of 300,000 active; in the data active = max response mostly above about 13%, no sharp cut-off; inactive = mostly below about 14%; note: read at 38.3 µM for the half of the compounds with a filed dose; 0% is about no effect
Pf growth 96h – P. falciparum growth inhibition at 96 hours | Potency, µM (highest dose often 28.7 µM), for the others: at the highest dose activity change, negative = inhibition, usual class: inhibitors | 6.9% of 320,000 active | P. falciparum luciferase reporter growth, 96 h; note: potency is the fitted concentration of half-maximal effect; % is set by controls: 0 for no effect and ±100 for the full control effect
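P. falciparum expressing integrated firefly luciferase, in erythrocytes at 2% hematocrit, 0.05% parasitemia, incubated with compounds 96 h at 37 C, 5% CO2. Growth inhibition read as loss of luminescence; two-generation exposure targets delayed-death apicoplast inhibitors.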
AMA1 RON2 block – AMA1-RON2 (P. falciparum) interaction inhibition; Potency, µM (doses to about 58.2 µM), for the others: top-dose activity change, negative = inhibition, hits mostly inhibitors; AID 720542; AlphaScreen AMA1-biotinylated RON2 peptide binding; 0.2% of 360,000 active;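 note: potency is the fitted concentration of half-maximal effect; 0% = vehicle wells and -100% = peptide control; nearly all actives have a fitted effect of over 45% in size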
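AMA1 (3D7) with his tag at 25 nM final met compounds first, then biotinylated RON2 peptide at 25 nM; detection used donor plus acceptor beads, 10 µg/mL apiece, read by AlphaScreen after 30 min at room temperature.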
Active calls of the source: *; [ ] = remark or other dose. Unless noted, calls come from the whole dose curve; as a rule, active = well fitted curve in the direction sought with a large enough effect; inconclusive = small, poorly fitted or top-dose-only effect, or another doubt; inactive = no such curve, though single readings can be large; an effect the other way counts as inactive or inconclusive.

What do the screens show for `CCCSc1nnc(CNC(=O)C23CC4CC(CC(C4)C2)C3)n1Cc1ccccc1`?
Pf growth 48h: 13.1µM*; Shiga inhibitor: -9.4; SARS PLpro yeast: 10.2%; Cycloheximide cs: -5.3; Pf growth 96h: inconclusive; AMA1 RON2 block: 9.7%

What do the screens show for `O=C(COC(=O)C1CC(O)CN1S(=O)(=O)c1ccc(Cl)cc1)c1cccc(Cl)c1` (configuration not stated)?
Pf growth 48h: 3.3%; Shiga inhibitor: -9.3; SARS PLpro yeast: -8.7%; Cycloheximide cs: -3.4; Pf growth 96h: 19.9%; AMA1 RON2 block: 9.9%

Results for CCn1nc(C)c(CNC(=O)Nc2ccccc2C(=O)OC)c1C ?
Pf growth 48h: -7.6%; Shiga inhibitor: 4.6; SARS PLpro yeast: 1.2%; Cycloheximide cs: 1.1; Pf growth 96h: 7.1%; AMA1 RON2 block: 5.9%

What do the screens show for `CCN(CC)S(=O)(=O)c1ccc(N2CCOCC2)c(NC(=O)Cc2ccccc2F)c1`?
Pf growth 48h: inconclusive; Shiga inhibitor: -3.7; SARS PLpro yeast: -1.6%; Cycloheximide cs: -1.5; Pf growth 96h: inconclusive; AMA1 RON2 block: 11.6%

What do the screens show for `Clc1ccc(-c2nnc(CCc3ccccc3)o2)c(Cl)c1`?
Pf growth 48h: 76.2%; Shiga inhibitor: 89.6*; SARS PLpro yeast: -1.8%; Cycloheximide cs: 41.5*; Pf growth 96h: 199.8%; AMA1 RON2 block: 153.7%

What do the screens show for `CSc1cccc(N2CC(C(=O)N(Cc3nnc(-c4ccccc4Cl)o3)C3CC3)CC2=O)c1` (configuration not stated)?
Pf growth 48h: inconclusive; Shiga inhibitor: -8.0; SARS PLpro yeast: 1.3%; Cycloheximide cs: 8.6; Pf growth 96h: -28.3%; AMA1 RON2 block: -7.1%

Results for COc1cc(/C=N/Nc2ncc(C(F)(F)F)cc2Cl)cc(OC)c1OC ?
Pf growth 48h: 4.65µM*; Shiga inhibitor: 8.5; SARS PLpro yeast: 5.0%; Cycloheximide cs: -2.3; Pf growth 96h: inconclusive; AMA1 RON2 block: 3.7%

How did CCCCOc1ccc(C(=O)NNC(=O)C2C3C=CC(C3)C2C(=O)O)cc1 (configuration not stated) do in these assays?
Pf growth 48h: -3.7%; Shiga inhibitor: 17.8; SARS PLpro yeast: 8.1%; Cycloheximide cs: 10.5*; Pf growth 96h: -0.2%; AMA1 RON2 block: 12.9%

How did COc1ccc(-c2cncnc2N)cc1OC do in these assays?
AMA1 RON2 block: 1.5%

Results for Cc1cccc(CN2C(=O)c3ccccc3S(=O)(=O)c3ccc(C(=O)NCCCN4CCCC4)cc32)c1 ?
Pf growth 48h: 10.4µM*; Shiga inhibitor: -5.3; SARS PLpro yeast: -4.0%; Cycloheximide cs: -1.2; Pf growth 96h: inconclusive; AMA1 RON2 block: -10.8%

Results for CNC(=S)N/N=C/c1c(C)nn(-c2ccc(F)cc2)c1Cl ?
Pf growth 48h: inconclusive; Shiga inhibitor: 5.7; SARS PLpro yeast: -0.7%; Cycloheximide cs: 10.6; Pf growth 96h: inconclusive; AMA1 RON2 block: 51.9%

How did CC(NC(=O)c1ccc(OC2CCN(S(=O)(=O)N(C)C)CC2)cc1)C1CC1 (configuration not stated) do in these assays?
Pf growth 48h: -13.5%; Shiga inhibitor: 2.9; SARS PLpro yeast: 0.6%; Cycloheximide cs: 20.0*; Pf growth 96h: -50.4%; AMA1 RON2 block: -2.8%

What do the screens show for `CCSc1nc2c(cnn2-c2ccccc2)c(=O)n1N`?
Pf growth 48h: 285.5%; Shiga inhibitor: 49.8*; SARS PLpro yeast: -2.8%; Cycloheximide cs: 45.8*; Pf growth 96h: 105.7%; AMA1 RON2 block: 18.0%

What do the screens show for `O=C(Nc1ccc2c(c1)C(=O)c1ccccc1-2)c1ccccc1`?
AMA1 RON2 block: -17.0%

What do the screens show for `CC(=O)c1cc2c(C)c(C(=O)c3ccccc3)oc2cc1O`?
Pf growth 48h: 222.2%; Shiga inhibitor: 78.7*; SARS PLpro yeast: -17.3%; Cycloheximide cs: 45.5*; Pf growth 96h: 338.7%; AMA1 RON2 block: 15.8%[11.6 µM]

What do the screens show for `Cc1ccc(S(=O)(=O)Nc2cccc(C(=O)NCC(c3ccco3)N3CCCCC3)c2)cc1F` (configuration not stated)?
Pf growth 48h: inconclusive; SARS PLpro yeast: 1.5%; Pf growth 96h: -17.5%; AMA1 RON2 block: -0.3%

What do the screens show for `CCN(CC)CCCNc1oc(-c2ccccc2[N+](=O)[O-])nc1C#N`?
Pf growth 48h: inconclusive; Shiga inhibitor: 15.3; SARS PLpro yeast: -1.0%; Cycloheximide cs: 11.0; Pf growth 96h: 2.62µM*; AMA1 RON2 block: 104.8%

How did COc1ccc(Cn2nnc(C(=O)Nc3ccc(F)cc3)c2N)cc1 do in these assays?
Pf growth 48h: 16.3%; Shiga inhibitor: 70.7; SARS PLpro yeast: 9.2%; Cycloheximide cs: -4.4; Pf growth 96h: 1.85µM*; AMA1 RON2 block: 11.5%

What do the screens show for `CC[n+]1c(/C=C/C=C/N(C(C)=O)c2ccccc2)sc2cc(OC)ccc21`?
Pf growth 48h: 9.28µM*; Shiga inhibitor: -6.0; SARS PLpro yeast: -6.6%; Cycloheximide cs: -1.5; Pf growth 96h: 12.9%; AMA1 RON2 block: inconclusive

How did CN(C(=O)c1ccco1)c1nnc(-c2ccc(F)cc2)s1 do in these assays?
Pf growth 48h: 130.1%; Shiga inhibitor: 84.7*; SARS PLpro yeast: -5.4%; Cycloheximide cs: 50.9*; Pf growth 96h: 2.3%; AMA1 RON2 block: -9.0%

Results for Cc1cc(C)n(CCC(=O)Nc2ccc3c(c2)OCCO3)n1 ?
Pf growth 48h: 61.0%; Shiga inhibitor: 44.9*; SARS PLpro yeast: 17.9%; Cycloheximide cs: 15.2*; Pf growth 96h: -0.2%; AMA1 RON2 block: -0.5%

What do the screens show for `Cc1ccc2c(c1)COc1c3ccc(C(=O)N4CCCCC4)cc3nn1-2`?
Pf growth 48h: 159.4%; Shiga inhibitor: 64.5; SARS PLpro yeast: -7.9%; Cycloheximide cs: 34.3*; Pf growth 96h: -0.2%; AMA1 RON2 block: -4.6%

Results for NC(c1csc(Nc2ccc(C(=O)c3ccccc3)cc2)n1)C1CCCCC1 (configuration not stated) ?
AMA1 RON2 block: 31.4%

Results for Cc1cc(C)n2c(=O)[nH]nc2c1 ?
AMA1 RON2 block: 0.0%

What do the screens show for `O=C(CSc1cn(CCNC(=O)c2ccccc2)c2ccccc12)NCc1ccco1`?
Shiga inhibitor: 52.7*; SARS PLpro yeast: -0.7%; Cycloheximide cs: 36.1*; Pf growth 96h: inconclusive; AMA1 RON2 block: 1.8%

Results for CCN1CCCC1CNCc1ccccc1OCc1ccc(F)cc1 (configuration not stated) ?
Pf growth 48h: 10.4µM*; Shiga inhibitor: -16.2; SARS PLpro yeast: -3.3%; Cycloheximide cs: -1.5; AMA1 RON2 block: 11.2%

What do the screens show for `O=C(O)C1Nc2c(cccc2C(F)(F)F)C2C=CCC12` (configuration not stated)?
Pf growth 48h: 12.3%[0.00184 µM]; Shiga inhibitor: 12.3; SARS PLpro yeast: -0.7%; Cycloheximide cs: -1.0; Pf growth 96h: 4.5%

What do the screens show for `Cc1ccc(S(=O)(=O)N2CCN(CC(=O)N(CC(C)C)c3c(N)n(CC(C)C)c(=O)[nH]c3=O)CC2)c(C)c1`?
Pf growth 48h: inconclusive; Shiga inhibitor: -12.2; SARS PLpro yeast: 2.1%; Cycloheximide cs: -1.1; Pf growth 96h: 4.15µM*; AMA1 RON2 block: 16.8%
